FLuc counter – inhibits or activates purified firefly luciferase, miR-21 counter-screen; Potency, µM (highest dose often 57.5 µM), for inactives: at the highest dose activity change, negative = inhibition, most hits filed as inhibitors; actives 6.9% (n = 360,000); purified FLuc, Km substrates, luminescence inhibition; P08659; AID 588342;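 further: plate controls were vehicle for no effect and reference inhibitor for full effect; nearly all actives have a fitted effect of over 55% in size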
Target sequence (P08659 whole entry, looked up): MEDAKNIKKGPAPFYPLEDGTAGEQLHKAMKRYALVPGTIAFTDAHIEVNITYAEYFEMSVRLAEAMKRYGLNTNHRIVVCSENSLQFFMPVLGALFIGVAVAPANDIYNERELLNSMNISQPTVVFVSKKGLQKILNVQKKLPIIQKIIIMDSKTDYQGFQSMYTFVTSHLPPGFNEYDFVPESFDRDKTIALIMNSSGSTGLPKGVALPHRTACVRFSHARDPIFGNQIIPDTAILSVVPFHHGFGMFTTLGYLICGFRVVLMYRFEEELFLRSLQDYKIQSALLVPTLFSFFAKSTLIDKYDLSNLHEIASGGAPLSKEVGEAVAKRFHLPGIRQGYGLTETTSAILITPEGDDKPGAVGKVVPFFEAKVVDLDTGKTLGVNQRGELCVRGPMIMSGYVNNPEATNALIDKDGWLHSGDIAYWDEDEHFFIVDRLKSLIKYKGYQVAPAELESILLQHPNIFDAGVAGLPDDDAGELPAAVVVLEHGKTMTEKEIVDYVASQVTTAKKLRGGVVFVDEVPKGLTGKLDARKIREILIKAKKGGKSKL
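Purified P. pyralis luciferase (10nM final) with 10uM D-luciferin and 10uM ATP (Km levels) in 50mM Tris acetate pH 7.5, 10mM Mg acetate, 0.01% Tween-20, 0.05% BSA; qHTS 6-point titration, ~60 µM downward; luminescence read.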
SMN2 splice up – increases expression of the SMN2 splice variant | HEK293 SMN2-luciferase splicing reporter, luminescence, 30-36 h | Potency, µM (top dose mostly 46.1 µM), inactives show at the top dose activity change, positive = activation, actives largely listed as activators | actives 2.8% (n = 210,000) | AID 1458; further: % of control where 0% means no effect; nearly all actives have a fitted effect of over 55% in size
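HEK293 cells carry an SMN2 minigene-luciferase reporter in which exon 7 inclusion puts luciferase in frame. Cells were seeded at 2000 cells/well, attached for 10-12 hours, then exposed to compounds for 30-36 hours at 37C before ONE-Glo luminescence.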
Rab9 promoter act – activators of Rab9 promoter; actives 2.8% (n = 320,000); AID 485297; Potency, µM (doses to about 9.22 µM), inactives show at the highest dose activation, negative = inhibition, hits mostly activators; Huh7 Rab9 promoter-luciferase reporter, luminescence, 24 h; further: % of control where 0% means no effect; nearly all actives have a fitted effect of over 60% in size
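Promoter activation is measured as luciferase luminescence in Huh7 cells stably transfected with a Rab9 promoter–luciferase construct, following 24 h compound exposure at 37 °C and 10 min reagent incubation at ambient temperature.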
ELG1 genotox – induces genotoxicity in HEK293T cells with luciferase-tagged ELG1; HEK293T ELG1-luciferase reporter, luminescence, 16 h; Potency, µM (highest dose often 46 µM), inactives show at the highest dose activity change, positive = activation, usual class: activators; actives 1.3% (n = 330,000); AID 504466; further: % of control where 0% means no effect; nearly all actives have a fitted effect of over 60% in size
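Cells (2,000/well) expressing the ELG1-luciferase fusion are dosed by pin tool and kept 16 hr at 37 °C, 5% CO2. Signal comes from ONE-Glo luciferase reagent after 30 min at room temperature.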
NPC1 prom act – NPC1 promoter activation; actives 2.4% (n = 320,000); Huh7 NPC1 promoter luciferase reporter, 24 h; Potency, µM (top dose mostly 9.22 µM), inactives show at the top dose activation, most hits filed as activators; further: % of control where 0% means no effect; nearly all actives have a fitted effect of over 60% in size
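NPC1 promoter–luciferase Huh7 cells; 24 h compound; luminescence.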
The depositor's hits bear a star; ? = inconclusive; . = no result shown. Only some compounds are listed: those with a hit (about 7.4% of all), similar ones and a draw of the others. The call rests on the fitted dose curve; in most records, active means well fitted curve in the direction sought with a large enough effect; inconclusive means small, poorly fitted or top-dose-only effect, or another doubt; inactive means no such curve, though single readings can be large; an effect the other way counts as inactive or inconclusive. Potency means the concentration at half of the fitted maximal effect.

SMILES	FLuc counter	SMN2 splice up	Rab9 promoter act	ELG1 genotox	NPC1 prom act
O=C(COC(=O)COc1ccccc1)NCCc1ccccc1	3.1%	.	-1.0%	1.0%	-1.7%
CC(C)N1CC(O)=C(c2nc3ccccc3[nH]2)C1=N	19µM*	8.8%	?	?	16.4%
COc1cccc(NC(=O)Cn2c(=O)n(CCc3ccc(OC)c(OC)c3)c(=O)c3ccccc32)c1	?	-4.1%	.	.	.
Cc1c(CC(=O)O)c(=O)oc2c(C)c3occ(-c4ccc(F)cc4)c3cc12	1.6%	.	2.2%	-0.7%	-2.0%
CCOCCCn1c(SCC(=O)Nc2ccccc2)nc2ccccc2c1=O	-3.3%	.	0.2%	-4.4%	-3.2%
Cc1ccc(/C=N/Nc2nc3ccccc3[nH]2)s1	5.36µM*	10µM*	2.24µM*	?	2.82µM*
COc1ccccc1CCNC(=O)c1nc(-c2cccs2)no1	16.9µM*	?	?	?	?
O=C(Nc1ccc2oc(-c3ccccc3)nc2c1)c1cccs1	3.79µM*	3.16µM*	2.51µM*	?	3.98µM*
CCOC(=O)c1sc(N/N=C/c2cccc(C)c2)nc1C	8.49µM*	20.4%	?	11.0%	?
O=C(CSc1ccc(-c2ccc(F)cc2)nn1)N1CCCCC1	?	4.4%	23.5%	8.6%	19.7%
N/C(=N\OC(=O)c1ccccc1)c1cccnc1	5.36µM*	.	29.7%	?	18.8%
CCCC(=O)Nc1ccc2c(c1)nc1n2CCN(C2CCCCC2)C1	-15.9%	3.6%	-0.1%	-2.6%	0.7%
CC(C)N1C(=O)C(=O)N(CC(=O)N(C)c2ccccc2)C1=O	.	.	3.7%	3.2%	-9.2%
Cc1ccc(-c2cnc3ccccc3n2)cc1C	0.536µM*	.	23.2%	?	?
O=C(NCCNc1ccccc1[N+](=O)[O-])c1cc(F)c(F)cc1Cl	19µM*	.	?	?	?
O=C(O)/C=C/c1cnc2ccccc2c1	?	20.4%	?	1.5%	0.6%
O=C(N/N=C/C(Br)=C/c1ccccc1)c1ccccc1[N+](=O)[O-]	?	.	-0.3%	3.4%	-3.2%
CCSc1nc(-c2ccc(OC)cc2)nc2c1Cc1c(CO)cnc(C)c1O2	-1.3%	.	.	.	.
CN1C(=O)/C(=C/c2ccc(OCc3ccc(C(=O)O)cc3)c(Cl)c2)NC1=S	-5.8%	.	-3.6%	-3.6%	-0.7%
COc1cc(Nc2cc(C)nc3ncnn23)cc(OC)c1	0.6%	?	1.4%	23.1µM*	-17.3%
c1ccc(-c2nc(-c3cccnc3)cs2)cc1	12µM*	.	?	?	?
O=C(COc1cc(Cl)c(Cl)cc1Cl)Nc1cccc(O)c1	1.07µM*	.	-2.6%	?	-1.3%
O=C(c1cc(COc2ccc(F)c(F)c2)on1)N1CCSCC1	16.9µM*	.	?	?	?
CCOc1ccc2ccccc2c1CNCCc1ccc(S(N)(=O)=O)cc1	-1.1%	.	0.0%	-5.2%	2.3%
Cc1ccc(C)c(OCC(=O)N/N=C\c2cccn2C)c1	3.0%	4.5%	-3.4%	-2.3%	0.1%
COc1cc(N/N=C/c2ccc(N(C)C)cc2)ncn1	0.849µM*	2.24µM*	?	1.16µM*	1.26µM*
O=C(Nc1ccc(-c2nc3cccnc3s2)cc1)c1ccc(Br)o1	?	3.16µM*	3.98µM*	2.91µM*	2.82µM*
Cc1ccc(-c2csc3nc(C)n(N)c(=O)c23)o1	?	4.5%	?	16.4µM*	?
COc1cccc(NC(=O)C(=O)N/N=C(\C)CC(=O)Nc2ccc(NC(C)=O)cc2)c1	10.7µM*	.	12.1%	?	-1.9%
O=S(=O)(CCc1nc2ccccc2s1)c1ccc(Cl)cc1	1.7%	-3.9%	-3.6%	-0.8%	-3.9%

Screening data deposited in PubChem by National Center for Advancing Translational Sciences (NCATS).
